A short description of test [1]: NCI Yeast Anticancer Drug Screen. Data for the rad50 strain (AID 155).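 Further: 0% = growth of vehicle-only cultures of the same strain.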 Particulars: S. cerevisiae rad50 strain growth inhibition; at 50.0 µM; stronger effect = higher value. Put shortly: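 Compounds were tested on a yeast strain with an engineered DNA damage repair alteration; the reported value is growth inhibition normalised to vehicle treatment.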
Test [2] is described as follows: NCI Yeast Anticancer Drug Screen. Data for the mec2-1 strain (AID 157). The note with it: S. cerevisiae mec2-1 strain, at 50.0 µM, stronger effect = higher value. In outline:
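Growth inhibition is read against vehicle-treated controls after compound exposure of the mec2-1 yeast strain, which is defective in DNA damage repair or cell cycle control.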

Test [3] is described as follows: NCI Yeast Anticancer Drug Screen. Data for the sgs1 mgt1 strain (AID 161).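 Further: 0% = growth of cultures given vehicle only.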 The note with it: S. cerevisiae sgs1 mgt1 strain, at 50.0 µM, stronger effect = higher value. Put shortly: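 Growth of a repair-deficient yeast mutant was monitored after compound treatment and expressed as inhibition relative to vehicle-treated cultures.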
A short description of test [4]: NCI Yeast Anticancer Drug Screen. Data for the cln2 rad14 strain (AID 165).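 Further: 0% = growth equal to vehicle treated cultures.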 The note with it: S. cerevisiae cln2 rad14 strain, at 50.0 µM, stronger effect = higher value. In outline:
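Growth inhibition, relative to vehicle-treated controls, is the read-out. The test organism is a yeast strain with defined genetic alterations, cln2 rad14.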

Test [5] can be described thus: NCI Yeast Anticancer Drug Screen. Data for the bub3 strain (AID 167). Particulars: S. cerevisiae bub3 mutant strain, at 50.0 µM, stronger effect = higher value. Put shortly: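 Growth of a checkpoint-deficient yeast mutant is measured after compound exposure. Values represent inhibition relative to vehicle.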
Test [6] is described as follows: NCI Yeast Anticancer Drug Screen. Data for the mlh1 rad18 strain (AID 175). Particulars: S. cerevisiae mlh1 rad18 strain growth inhibition; at 50.0 µM; stronger effect = higher value. In outline: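 Cells of a genetically altered yeast strain, deficient in DNA damage repair, were treated with compound. Their growth was then compared with that of vehicle-treated cultures to give inhibition.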

This is part of a sample that, as a whole, favours compounds with a hit. Of some 79,000 tested, about 15% had one in any assay. Unmarked numbers belong to inactive results. Active and inactive are the calls of the source. No stated cut-off is given here; in the data, active means growth inhibition above about 70%; inactive means the rest.

Regarding `O=[N+]([O-])c1cccc([As](=O)(O)c2ccc(O)c([N+](=O)[O-])c2)c1`, the growth inhibition in test [1] was 5.6%; in test [2], 10.2%; in test [3], 15.1%; in test [4], -4.3%; in test [5] it was 20.4%; in test [6], 4.65%.

In the case of `CC1[N-]C(/C=N/O)NC(C)N1.CC1[N-]C(/C=N/O)NC(C)N1.[Br][Ni+2][Br]` (centres undefined), the growth inhibition in test [1] is -14.9%; in test [2], -10%; in test [3], -22.3%; in test [4] it was -19%; in test [5], 0.65%; in test [6], -15.7%.

With `Cc1ccc(N)cc1`, the growth inhibition in test [1] was 2.1%; in test [2], -2.55%; in test [3], -7.2%; in test [4], -1.1%; in test [5], 9.4%; in test [6] it was 1.3%.

For the molecule `CCC(=O)NCC1CCCN2CCCCC12` (centres undefined), the growth inhibition in test [1] was -4.55%; in test [2] it was -8.35%; in test [3], -18.5%; in test [4], 2.65%; in test [5] it was 6.95%; in test [6], -22%.

With `CCCC[S][Sn-]([CH2]CCC)([CH2]CCC)[CH2]CCC`, the growth inhibition in test [1] was 98.7% (active); in test [2] it was 98.7% (active); in test [3], 99.2% (active); in test [4], 98.5% (active); in test [5], 99% (active); in test [6], 99% (active).

On to `[I][Hg][CH]1CCC2CCCC1O2` (centres undefined), for which the growth inhibition in test [1] is 99.7% (active); in test [2], 99.6% (active); in test [3], 99.8% (active); in test [4], 99% (active); in test [5], 98.8% (active); in test [6], 99.7% (active).

`Clc1ccc(C(Cl)(Cl)Cl)c(Cl)c1`: the growth inhibition in test [1] is 9%; in test [2], 6.35%; in test [3] it was -9.3%; in test [4], -15.8%; in test [5], 17.9%; in test [6], 20.4%.

Turning to `O=[N+]([O-])c1cccc(N=Nc2ccc(N(CCCl)CCCl)cc2)c1`, the growth inhibition is -23.4% in test [1]; 0.6% in test [2]; -2.55% in test [3]; -27.2% in test [4]; 4.65% in test [5]; 11.6% in test [6].

For `Oc1cccc(-c2ccccc2)c1`, the growth inhibition in test [1] was 20.5%; in test [2] it was 17.2%; in test [3], 20.3%; in test [4], 5.35%; in test [5] it was 30.1%; in test [6], 21.2%.

`COc1cccc(C2CC(=O)c3cccn32)c1` (centres undefined): the growth inhibition in test [1] is 11.3%; in test [2], 1.65%; in test [3], -4.7%; in test [4] it was 21.3%; in test [5], -5.25%; in test [6], -17.2%.

Consider `Clc1cc2nncc(N3CC3)c2cc1Cl`, for which the growth inhibition in test [1] was -3.25%; in test [2], -24.4%; in test [3], -3.75%; in test [4], 9.95%; in test [5], -7.8%; in test [6] it was -21.4%.

Consider `C1CCN2COCC2C1` (centres undefined), for which the growth inhibition was -16.2% in test [1]; -16.9% in test [2]; -38.5% in test [3]; 0.7% in test [4]; -17.2% in test [5]; 22.4% in test [6].

For `O=C1CC2(CCNCC2)C(=O)N1N1CCCCC1`, the growth inhibition in test [1] was -2.5%; in test [2] it was 12%; in test [3] it was 5.9%; in test [4], 7.15%; in test [5], 1.45%; in test [6] it was 5.4%.

In the case of `OC1[C@@H]2[C@@H](O)CCCN2C[C@@H](O)[C@H]1O` (some centres undefined), the growth inhibition in test [1] was -53.2%; in test [2], -93%; in test [3], -31.9%; in test [4] it was -20.6%; in test [5], 1.05%; in test [6] it was -28.1%.

On to `Cc1cc(C)n(/C(N)=N/[N+](=O)[O-])n1`, for which the growth inhibition in test [1] is -15.3%; in test [2], -18.9%; in test [3], 3.6%; in test [4] it was 12.6%; in test [5], 21.6%; in test [6], 15.2%.

With `Cc1ccc(C(=O)Nc2ccc(CP(=O)(O)O)cc2)cc1NC(=O)Nc1cc(C(=O)Nc2ccc(CP(=O)(O)O)cc2)ccc1C`, the growth inhibition in test [1] is 3.55%; in test [2], -10.6%; in test [3], -30.1%; in test [4], 11.9%; in test [5], -29.1%; in test [6], 7.45%.

Regarding `CN1CCC2(CC1)C(C#N)C(=O)NC(=O)C2C#N` (centres undefined), the growth inhibition in test [1] is 19.8%; in test [2], 3%; in test [3], 11.7%; in test [4], 22.9%; in test [5] it was 9.05%; in test [6] it was 7.75%.

Regarding `CC(Cc1ccc2c(c1)OCO2)NCC(O)c1ccc(O)c(O)c1` (centres undefined), the growth inhibition in test [1] is 14.6%; in test [2] it was -20.2%; in test [3], 18.2%; in test [4], 5%; in test [5], 32.2%; in test [6], 26.6%.

In the case of `O=C(N/N=C/c1ccc(N(CCCl)CCCl)cc1)c1ccc(N(CCCl)CCCl)cc1`, the growth inhibition was 30.6% in test [1]; 4.65% in test [2]; 26.6% in test [3]; 37.8% in test [4]; 4.55% in test [5]; 7.9% in test [6].

The record behind these values is PubChem BioAssay (NCI).
